An excerpt weighted towards active compounds, which were near 9% of everything screened.
HP1b chromo inh – HTS for Inhibitors of HP1-beta Chromodomain Interactions with Methylated Histone Tails; Chromobox protein homolog 1 (Homo sapiens), P83916; AlphaScreen HP1-beta / biotin-H3K9me3 peptide binding; Potency, µM (highest dose often 114 µM), for inactives: at the highest dose activity change, negative = inhibition, usual class: inhibitors; 390,000 tested, 0.56% active; AID 540317, 2011; note: nearly all actives have a fitted effect of over 70% in size
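Compound inhibition of the preformed complex between 50 nM HP1-beta and 50 nM biotinylated H3K9me3 peptide was read by AlphaScreen. Buffer was PBS pH 7.4 with 0.01% Tween-20. Incubations ran 30 min at room temperature, with 10 ug/mL donor/acceptor beads.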
JMJD2A Tudor inh – qHTS Assay for Inhibitors of JMJD2A-Tudor Domain; Potency, µM (doses to about 114 µM), inactives show at the top dose activity change, negative = inhibition, actives largely listed as inhibitors; 390,000 tested, 4.4% active; AlphaScreen JMJD2A-Tudor / H3K4me3 peptide binding; Lysine-specific demethylase 4A (Homo sapiens), O75164; note: % is set by controls: 0 for no effect and ±100 for the full control effect; nearly all actives have a fitted effect of over 50% in size
ALOX12 inh – Primary qHTS assay for inhibitors of human arachidonate 12S-lipoxygenase (ALOX12): Round 2. Polyunsaturated fatty acid lipoxygenase ALOX12 (Homo sapiens), P18054. purified 12hLO, xylenol orange hydroperoxide absorbance. Potency, µM (top dose mostly 108 µM), without a hit: at the top dose activity change, negative = inhibition, hits mostly inhibitors. 580,000 tested, 1.1% active. AID 1671190, 2021; note: % is set by controls: 0 for no effect and ±100 for the full control effect
Target sequence (P18054 whole entry, looked up): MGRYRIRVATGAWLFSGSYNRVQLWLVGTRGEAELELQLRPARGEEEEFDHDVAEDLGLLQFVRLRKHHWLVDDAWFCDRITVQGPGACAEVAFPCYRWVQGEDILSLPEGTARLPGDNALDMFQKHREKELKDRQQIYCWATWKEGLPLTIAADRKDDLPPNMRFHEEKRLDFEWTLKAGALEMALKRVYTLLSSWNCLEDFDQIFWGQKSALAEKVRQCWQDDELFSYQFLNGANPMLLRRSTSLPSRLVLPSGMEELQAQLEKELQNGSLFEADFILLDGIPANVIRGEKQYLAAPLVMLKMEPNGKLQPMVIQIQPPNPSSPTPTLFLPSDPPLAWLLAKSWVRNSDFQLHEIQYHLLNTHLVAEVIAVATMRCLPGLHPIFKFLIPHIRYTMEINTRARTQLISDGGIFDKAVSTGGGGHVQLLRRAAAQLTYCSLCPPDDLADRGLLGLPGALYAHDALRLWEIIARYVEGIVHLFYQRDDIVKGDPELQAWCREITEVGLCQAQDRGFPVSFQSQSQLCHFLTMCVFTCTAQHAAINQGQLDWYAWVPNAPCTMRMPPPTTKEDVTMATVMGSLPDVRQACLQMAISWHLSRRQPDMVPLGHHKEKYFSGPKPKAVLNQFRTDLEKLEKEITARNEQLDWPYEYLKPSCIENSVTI
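Purified human 12hLO (150 nM final) in 25 mM Hepes, 0.01% Triton X-100, pH 7.0 was preincubated 15 min at room temperature with compound. Then 40 uM arachidonic acid was added, 30 min. Hydroperoxide was read by Fe-XO absorbance ratio 573/405 nm.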
BAZ2B block – qHTS Assay for Inhibitors of BAZ2B; 360,000 tested, 4.4% active; Potency, µM (highest dose often 114 µM), for the others: top-dose activity change, negative = inhibition, hits mostly inhibitors; Bromodomain adjacent to zinc finger domain protein 2B (Homo sapiens), Q9UIF8; AlphaScreen BAZ2B-H3K14Ac peptide displacement; note: % is set by controls: 0 for no effect and ±100 for the full control effect; nearly all actives have a fitted effect of over 60% in size
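Multi-concentration screen (max 110 uM) measuring displacement of acetylated histone H3 peptide from BAZ2B by AlphaScreen, using 50 nM protein, 50 nM peptide and 10 ug/mL streptavidin donor plus Ni-chelate acceptor beads.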
G9a block – qHTS Assay for Inhibitors of Histone Lysine Methyltransferase G9a | 350,000 tested, 8.8% active | Histone-lysine N-methyltransferase EHMT2 (Homo sapiens), Q96KQ7 | AID 504332, 2011 | Potency, µM (series often up to 102 µM), for the others: at the highest dose activity, negative = inhibition, actives largely listed as inhibitors | G9a H3K9 monomethylation, AlphaScreen, 2 h; note: % is set by controls: 0 for no effect and ±100 for the full control effect; nearly all actives have a fitted effect of over 75% in size
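G9a (20 nM) was preincubated 15 min with compound, then reacted 2 h at room temperature with 500 nM biotin-H3K9 peptide and 20 µM SAM. Monomethyl-H3K9 detected by AlphaScreen using anti-H3K9me1 antibody.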
PLK1 PBD inh – qHTS for Inhibitors of PLK1-PDB (polo-like kinase 1 - polo-box domain): Primary Screen; Serine/threonine-protein kinase PLK1 (Homo sapiens), P53350; Plk1 PBD binding of FITC phosphopeptide, fluorescence polarization; Potency, µM, for inactives: max response, negative = inhibition, usual class: inhibitors; 360,000 tested, 2.8% active; AID 720504, 2013; note: series mostly up to about 57 µM; % is set by controls: 0 for no effect and ±100 for the full control effect; nearly all actives have a fitted effect of over 65% in size
* = called active by the depositor; i = inactive; ? = inconclusive; · = no result given; ! = repeats disagree; [ ] = dose if it differs, or a comment. Calls come from the whole dose curve; as a rule, active = well fitted curve in the direction sought with a large enough effect; inconclusive = small, poorly fitted or top-dose-only effect, or another doubt; inactive = no such curve, though single readings can be large; an effect the other way counts as inactive or inconclusive. Potency is the fitted concentration of half-maximal effect.

SMILES	HP1b chromo inh	JMJD2A Tudor inh	ALOX12 inh	BAZ2B block	G9a block	PLK1 PBD inh
Cc1cnc2c(S(=O)(=O)NC3CCCCC3)cccc2c1	·	·	22%	·	·	·
COc1cc(CNc2ccc(O)cc2)cc(Br)c1OCc1ccccc1	?	45µM*	i	40µM*	25µM*	-3%
CC(NC(=O)c1ccc(S(=O)(=O)C(F)F)cc1)c1ccccc1 (stereo not given)	-7%	?	-3%	-8%	17%	24µM*
CN(C)c1ccc(S(=O)(=O)N2CCCCC2)cc1NC(=O)CN1C(=O)NC2(CCCC2)C1=O	21%	-17%	-7%	10%	14µM*	-3%
CC(=O)Nc1ccc(NC(=O)c2ccco2)cc1	23%	-7%	8%	10%	18%[2.33 µM]	0%
Cc1cc2ccccc2nc1SCC(=O)NC1CCCC1	-1%	14µM*	?	4%	2%	24µM*
COc1ccc(-c2nc(NC(=O)c3ccccc3)sc2-c2ccc([N+](=O)[O-])cc2)cc1	4%	-32%	-7%	-2%[57.1 µM]	19%	4%
Cc1cccc(-c2nc(CN3CCN(C(=O)C4CCCO4)CC3)cs2)c1 (stereo not given)	4%	-18%	409%	-37%	71µM*	-11%
CCN(c1ccc(OC)cc1)S(=O)(=O)c1nnc(NC(=O)COc2ccc(F)cc2)s1	13%	35µM*!	25%	-26%	-50%	27µM*
O=C(Cn1ncc2c([nH]c3ccccc32)c1=O)N1CCN(c2ccccc2F)CC1	3%	?	-19%	-6%	1%[59 µM]	27µM*
O=C1C2=C(Nc3ccccc3SC2c2ccccc2)c2ccccc21 (stereo not given)	·	·	1%	·	·	·
CC(C)(C)n1[nH]c2c3c(ccc2c1=O)C(=O)c1ccccc1C3=O	18%	-21%	-22%	-10%	?	-8%
O=C(NN=Cc1ccc(F)cc1)c1cccc(S(=O)(=O)N2CCCC2)c1	15%	-12%	16µM*	·	·	-7%
O=c1c2ccccc2nc(-c2cccs2)n1-c1cccc2ccccc12	12%	-18%	-21%	-12%	?	0%
Cn1cccc1C(=O)NC(=O)CSc1cccc[n+]1[O-]	13%	-10%	0%	-37%	28µM*	-9%
CCCc1nnc(NC(=O)c2nc(S(=O)(=O)Cc3ccc(C)cc3)ncc2Cl)s1	55%	-16%	?	-20%	13µM*	-21%
Nn1c(SCc2ccccc2)nnc1-c1ccccn1	40%	6%	-11%	14µM*	-7%[12.7 µM]	0%
COc1ccc(NC(=O)O/N=C2/CCCc3ccc(OC)cc32)cc1	-13%	14µM*	-9%	-1%	18%	15µM*
CN(C)c1ccc(/C=N/NC(=O)c2ccccc2Cl)cc1	-7%	-31%	-8%	-35%	40µM*	-4%
CCN1C(c2ccc(F)cc2)=CS/C1=C(\C#N)c1nnc2n1-c1ccccc1SC2	-16%	?	?	?	32µM*	-12%
O=C(Nc1cccnc1)c1ccc(N2CCCC2)c([N+](=O)[O-])c1	17%	-23%	1%	-30%	-29%	-15%
Cc1ccc(C)c2[nH]c(=O)c(C(c3nnnn3Cc3ccco3)N3CCc4ccccc4C3)cc12 (stereo not given)	20%	-31%	?	-32%	32µM*	-24%
COc1cccc(CN2C(=O)CCCCC2C(=O)NCCc2ccccc2)c1 (stereo not given)	·	·	-1%	·	·	·
CCCCCNC(=O)C(c1ccc(OC)cc1)n1c(=O)c(-c2ccco2)nc2ccccc21 (stereo not given)	·	·	5.6µM*	·	·	-12%
Cc1ccc(-c2nc(=S)c3c(n2Cc2ccco2)CCCC3)cc1	69%	-4%	?	-18%	-44%[12.7 µM]	-12%
SMILES	HP1b chromo inh	JMJD2A Tudor inh	ALOX12 inh	BAZ2B block	G9a block	PLK1 PBD inh
COc1cc(/C=N\Nc2nc3ccccc3o2)cc(OC)c1OC	32%	-11%	6%	4%	7%[59 µM]	-4%
Cn1c(SCc2cc(=O)n3cc(Br)ccc3n2)nnc1C1COc2ccccc2O1 (stereo not given)	30%	50µM*	?	?	-18%[59 µM]	-13%
CCC(CC)c1nnc(NC(=O)C2CC(=O)N(CCc3ccc(OC)c(OC)c3)C2)s1 (stereo not given)	12%	-12%	-4%	9%	-5%	2%
O=C(CC1=C2CCCCC2N(Cc2ccc(F)cc2)C1=O)NC1CC1 (stereo not given)	·	·	2%	·	·	·
Cc1ccc(/C=N/Nc2ccc3c(C(F)(F)F)cc(C(F)(F)F)nc3n2)cc1	26%	1%	·	2%	?	-5%
CC(C)CC(=O)NCCCN1CCN(CCCNC(=O)CC(C)C)CC1	16%	-10%	0%	-3%	10%[59 µM]	0%
O=C(NC1CCCC1)C(c1cccnc1)N(C(=O)c1csnn1)c1ccccc1Cl (stereo not given)	14%	50µM*	19%	7%	20%	?
CCC(CO)n1c(=S)[nH]c2cc(OC)c(OC)cc2c1=O (stereo not given)	38%	25µM*	-27%	-17%	18µM*	-1%
COc1cc(CNCCc2ccccc2F)ccc1OCC(=O)N1CCCCC1	22%	8%	-8%	-5%	-2%[59 µM]	3%
Cn1c(=O)c2c(nc(N3CCCCC3)n2CCNC2=NCCC2)n(C)c1=O	14%	-13%	160%	-10%	-1%[59 µM]	-1%
O=C(OCc1nc2ccccc2[n+]([O-])c1C(=O)c1ccccc1)c1ccco1	-9%	-9%	39%	-27%	?	-3%
Cn1c(SCC(=O)N2CCOCC2)nnc1-c1ccncc1	7%	1%	-2%	7%	-12%[59 µM]	-8%
O=S(=O)(N[C@@H]1C[C@H](Cn2cc(-c3cccnc3)nn2)[C@@H](O)[C@H]1O)c1ccccc1	·	·	20µM*	·	·	·
O=c1cnc2ccccc2n1Cc1ccc(Br)cc1	19%	6%	7%	2%	-4%	-7%
CC(=O)N1CCN(C(=O)COc2ccc(N(C)S(=O)(=O)c3cccs3)cc2)CC1	17%	-30%	4%	7%	-27%	?
N#C/C(=C\c1ccccc1C(F)(F)F)C(=O)Nc1ccccc1	4%	-24%	-1%	-25%	16%[59 µM]	-8%
COc1ccc2[nH]c(C(=O)O)c(NS(=O)(=O)c3ccc(Cl)s3)c2c1	13%	-27%	-23%	4%	?	-13%

Screening results as filed in PubChem BioAssay.
